Screens: PubChem, several laboratories
Gli-Sufu block – Gli-Sufu pathway antagonists, primary screen, luciferase luminescence, Sufu-KO-LIGHT cells, uHTS; Sufu-KO-LIGHT fibroblasts, Gli luciferase reporter luminescence; inhibition, % at 5 µM; 340,000 tested, 0.74% active; AID 588413, 2011;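 active means inhibition above about 55%, limit read from the data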;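 further: 0% = DMSO-treated cells and 100% = wells with medium but no cells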
Jurkat NFkB inh – inhibitors of induced NF-kB luciferase reporter, primary screen, TCR NF-kB activation inhibitor project, cell-based, luminescence, uHTS; inhibition, % at 4 µM; 330,000 tested, 0.53% active; Jurkat, PMA/ionomycin-induced NF-kB luciferase reporter; in the data active means inhibition above about 50%
697 NFkB inh – inhibitors of PMA/ionomycin-induced NF-kB reporter, 697 cells, primary screen, B-cell NF-kB inhibitor project, cell-based, luminescence, uHTS; 697 B-cell NF-kB luciferase reporter, 16 h; inhibition, % at 4 µM; 330,000 tested, 0.33% active; AID 435022, 2010; in the data active means inhibition above about 35%
Beta cell apopt – inhibitors of cytokine-induced beta cell apoptosis, primary screen, luminescence; 300,000 tested, 0.8% active; protection from apoptosis, % (no concentration beside the values); INS-1E cytokine-induced death, ATP luminescence, 48 h; percent of positive-control rescue, neutral wells zero;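 active means Every replicate reaches about 75%, or at least half do and their mean reaches it too, limit read from the data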;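 further: 0% = cytokine-treated negative control wells and 100% = positive control rescue; higher means more ATP so stronger rescue from cytokine killing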
Mdm2-MdmX inh – inhibitors of human Mdm2-MdmX association, primary screen, cell-based, luminescence, split luciferase, SaOS-2, uHTS; Protein Mdm4 (Homo sapiens) + E3 ubiquitin-protein ligase Mdm2 (Homo sapiens), …; SaOS-2 split-luciferase Mdm2/MdmX complementation; inhibition, % at 8 µM; 330,000 tested, 3% active; AID 485346, 2010;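 active means inhibition of at least 50% at 8 µM in the primary screen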
Target sequence (O15151 whole entry, looked up): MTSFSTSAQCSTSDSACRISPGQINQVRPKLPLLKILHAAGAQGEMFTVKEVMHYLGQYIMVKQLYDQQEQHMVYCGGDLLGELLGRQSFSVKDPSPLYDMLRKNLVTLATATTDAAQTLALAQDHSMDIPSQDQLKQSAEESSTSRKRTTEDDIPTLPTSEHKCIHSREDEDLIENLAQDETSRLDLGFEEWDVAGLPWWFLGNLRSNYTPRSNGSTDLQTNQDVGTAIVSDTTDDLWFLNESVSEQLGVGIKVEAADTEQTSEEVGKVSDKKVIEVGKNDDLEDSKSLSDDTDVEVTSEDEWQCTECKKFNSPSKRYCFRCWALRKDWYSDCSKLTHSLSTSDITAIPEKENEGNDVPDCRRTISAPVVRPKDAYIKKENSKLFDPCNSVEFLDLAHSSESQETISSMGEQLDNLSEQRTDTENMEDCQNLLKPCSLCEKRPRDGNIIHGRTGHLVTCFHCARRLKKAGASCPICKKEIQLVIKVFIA
Target sequence (Q00987 whole entry, looked up): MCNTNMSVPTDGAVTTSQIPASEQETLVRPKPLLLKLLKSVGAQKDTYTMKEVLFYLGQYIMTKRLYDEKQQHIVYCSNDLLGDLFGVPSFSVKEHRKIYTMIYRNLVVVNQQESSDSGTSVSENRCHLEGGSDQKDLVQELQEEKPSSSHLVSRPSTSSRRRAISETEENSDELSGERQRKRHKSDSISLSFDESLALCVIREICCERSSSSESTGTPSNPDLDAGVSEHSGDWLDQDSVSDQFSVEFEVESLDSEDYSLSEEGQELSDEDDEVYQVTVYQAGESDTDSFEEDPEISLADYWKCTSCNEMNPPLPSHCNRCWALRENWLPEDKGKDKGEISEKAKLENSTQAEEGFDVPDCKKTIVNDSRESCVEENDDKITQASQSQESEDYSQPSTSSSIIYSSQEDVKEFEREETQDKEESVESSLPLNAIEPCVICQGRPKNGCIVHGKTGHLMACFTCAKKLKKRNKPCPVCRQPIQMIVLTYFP
Mdm2-MdmX conf – Mdm2-MdmX complex disruptors, retested hits, confirmation, luminescence, single concentration | shares compounds with Mdm2-MdmX inh | Mdm2-MdmX binding, luminescent assay | inhibition, % at 8 µM | 10,000 tested, 55% active | AID 489028, 2010; in the data active means inhibition above about 40%
FLuc counter – full-length luciferase signal inhibition, confirmation, counter-screen for Mdm2/MdmX interaction inhibitor project, cell-based, single concentration, SaOS-2. shares compounds with Mdm2-MdmX inh. SaOS-2 full-length luciferase counterscreen, luminescence. inhibition, % at 8 µM. 6,200 tested, 77% active. AID 504607, 2011;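 active means mean inhibition at 8 µM reaching about 37%, which flags the compound as non-specific, limit read from the data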;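 further: p53-null SaOS-2 cells with luciferase driven by a doxycycline-inducible promoter; compound on cells about two nights before reading with doxycycline added after day one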
* marks the source's active call; other numbers are inactive results; x = not tested or not shown. Only some compounds are listed: those with a hit (about 4% of all), similar ones and a draw of the others.

SMILES | Gli-Sufu block | Jurkat NFkB inh | 697 NFkB inh | Beta cell apopt | Mdm2-MdmX inh | Mdm2-MdmX conf | FLuc counter
O=C(NNC(=O)c1cc(Br)ccc1O)c1csc(N2CCOCC2)n1 | 13 | 0 | 21 | 10 | 64* | 44* | 59*
CN(C)CCCN(C(=O)c1ccc(S(=O)(=O)N2CCCC2)cc1)c1nc2ccc(Br)cc2s1 | 34 | -9 | 3 | -6 | 39 | x | x
COc1ccc(CNC(=O)CNC(=O)CNS(=O)(=O)c2ccc(C)c(C)c2)cc1 | -7 | 3 | 5 | -1 | 21 | x | x
CCc1ccc(C(=O)Cn2ncc(Cl)c(Cl)c2=O)cc1 | -43 | 4 | -21 | -11 | 96* | 88* | 51*
CC(C)CC[n+]1ccn(-c2nc3ccccc3nc2[N-]S(=O)(=O)c2ccc(Cl)cc2)c1 | 10 | 0 | 20 | -7 | -9 | x | x
CC(C)N(Cc1ccccc1)C(=O)COC(=O)c1cnc(Cl)c(Cl)c1 | 2 | -3 | -2 | 5 | 63* | 9 | x
COc1cccc(CCNC(=O)c2cc(COc3c(F)cccc3F)on2)c1 | -5 | 5 | 3 | -5 | 7 | x | x
Cc1cccc(C(=O)Nc2ccc(C(=O)/C=C/c3ccncc3)cc2)c1 | -15 | -7 | -8 | 15 | 97* | 11 | x
CC1=NN(c2nc3ccccc3[nH]2)C(=O)C1Cc1ccccc1 (centres undefined) | 29 | 3 | -12 | 99* | 85* | 81* | 36*
Cc1cccc(C(=O)N[C@H](C(=O)Nc2cc(S(=O)(=O)N3CCCCC3)ccc2C)C(C)C)c1 | 10 | 8 | -4 | -6 | 24 | x | x
C/C(=N\Nc1cc(N2CCOCC2)ncn1)c1ccccc1 | -60 | -144 | -129 | -4 | -38 | x | x
CCN1C(=O)[C@H]2[C@@H](c3ccc(-c4ccc(Cl)c(Cl)c4)cc3)N[C@@](Cc3ccccc3)(C(=O)OC)[C@H]2C1=O | 5 | 22 | 11 | 3 | 57* | 34 | x
CCCCCCc1cc2cc(-c3nnc(-c4ccccc4OC)o3)c(=O)oc2cc1O | -24 | 2 | 1 | x | 18 | x | x
c1ccc(N2CCN(Cc3ccnc4ccccc34)CC2)cc1 | 15 | 14 | -9 | -4 | 9 | x | x
COc1ccc(NS(=O)(=O)c2cccc(C(=O)NNC(=O)c3ccccc3O)c2)cc1 | -5 | -12 | -18 | -1 | 53* | 56* | 58*
COc1ccc(C2c3ccc4ccccc4c3Oc3ncn(CCN4CCOCC4)c(=N)c32)cc1 (centres undefined) | -3 | -12 | -7 | x | 75* | 55* | 53*
COc1ccc2c(-c3cnc(N4CCOCC4)nc3)c(-c3ccc(S(C)(=O)=O)cc3)sc2c1 | 5 | 0 | 13 | -13 | 68* | -2 | x
COc1ccccc1N(C)S(=O)(=O)c1ccc(C(=O)NNC(=O)c2ccccc2O)cc1 | 14 | 5 | -3 | x | 62* | 60* | 48*
C=CCOc1ccc(C(=O)Nc2ccccc2C(=O)NCc2cccnc2)cc1 | 0 | 47 | -21 | 0 | 58* | 55* | 61*
CCCOc1ccc(C(=O)Nc2ccc(S(=O)(=O)NC3=NCCCCC3)cc2)cc1 | 14 | 1 | -18 | 3 | 17 | x | x
Cn1cc(SCC(=O)Nc2nc3ccccc3s2)c2ccccc21 | -11 | 4 | 10 | -26 | 78* | 67* | 62*
COc1ccc(Cl)cc1NC(=O)CN(C)C(=O)c1ccc2c(c1)CC(c1ccccc1)OC2=O (centres undefined) | -8 | -7 | 7 | 3 | 13 | x | x
Cc1ccnc(NC(=O)CCC(=O)N(Cc2ccco2)C(C(=O)NC(C)C)c2ccc(F)cc2)c1 (centres undefined) | -13 | -1 | -1 | 1 | 1 | x | x
CCN1C(=O)c2cccc3c(S(=O)(=O)Nc4ccc(O)c(C(=O)O)c4)ccc1c23 | 0 | 9 | 19 | 2 | 16 | x | x
CCC(=O)Nc1cccc(C(=O)/C=C/c2cc(Br)ccc2OC)c1 | -21 | 29 | -47 | -9 | 97* | 80* | 59*
SMILES | Gli-Sufu block | Jurkat NFkB inh | 697 NFkB inh | Beta cell apopt | Mdm2-MdmX inh | Mdm2-MdmX conf | FLuc counter
Cn1c(N)c(C(=O)COC(=O)c2cc(C(F)(F)F)nc3ccccc23)c(=O)n(Cc2ccccc2)c1=O | 15 | 3 | 17 | 0 | 50* | 35 | x
COc1cc(C(=O)Nc2ccc3c(c2)nc(C)n3C)cc(OC)c1OC | -12 | 49 | -36 | 8 | 67* | 43* | 61*
c1ccc(-c2nc(-c3ccccn3)no2)cc1 | 13 | 3 | -71 | 40 | 40 | x | x
CCOc1ccc(CNC(=O)Cn2c(=O)c3cccn3c3ccccc32)cc1 | 20 | 5 | -9 | 3 | 55* | 2 | x
N=c1c(C(=O)NC2CCCCC2)cc2c(=O)n3ccccc3nc2n1Cc1ccco1 | 29 | 34 | 7 | -1 | 56* | 44* | 33
COc1cccc2c(N/N=C/c3ccc(O)c(O)c3)cc(C)nc12 | -12 | -26 | -25 | -17 | 5 | x | x
COc1ccc(CNC(=O)c2ccc(Cn3cc(Br)cn3)o2)cc1 | x | -1 | 12 | -8 | 21 | x | x
Cn1c(C(=O)NCCCN2CCN(c3ccccc3F)CC2)cc2c(=O)n(C)c3ccccc3c21 | 1 | 8 | 23 | 0 | 58* | 28 | x
CC(NC(=O)/C(C#N)=C/c1cn(-c2ccccc2)nc1-c1ccc(F)cc1)c1ccccc1 (centres undefined) | 3 | -5 | -16 | 1 | 17 | x | x
CC(C)(C)C(=O)O/N=C(\N)c1ccc(Br)cc1 | -1 | -13 | 17 | 2 | 42 | x | x
CC1=NN(c2ccccc2)C(=O)/C1=C/C=C/c1ccc(N(C)C)cc1 | -6 | x | x | x | x | x | x
CC(C)c1nnc(NC(=O)c2nc(S(=O)(=O)Cc3ccc(F)cc3)ncc2Cl)s1 | 31 | -5 | -152 | -22 | 100* | 57* | 52*
Cc1c(N=C2N=C(NC(=O)c3cccs3)c3ccccc32)c(=O)n(-c2ccccc2)n1C | 8 | -3 | -2 | 20 | 78* | 13 | x
COc1ccc(N(CC(=O)NCCC2=CCCCC2)S(=O)(=O)c2c(C)[nH]c(=O)[nH]c2=O)cc1 | 3 | 6 | -14 | -10 | 2 | x | x
CCN(CC)c1ccc(/C=N/NC(=O)c2cccc(S(=O)(=O)Nc3ccccc3OC)c2)cc1 | 1 | -21 | -7 | -10 | 18 | x | x
